# Measurements: the supplement of paper PMC8728848
# This excerpt belongs to a sample that is enriched for the strongest signals.
# B1: cFel (Cyprinus carpio), P68512 (protein)
# chain: LDCTVIDGNLKQIDAGSGSVVGVNNLNETFVLIDNVFTKISGSLKHFSVGPAGQLGVNTANNIFKYQSGGFVQLAGLLKQVDAGGDQIIAGVNMYDDIYCLNMDANNKWPSSNTPWVQINGKLKYYSCGPYSCWGVNSNDQIFIMKDVSSNVCSGSGSFINIPGLLSMIEVATDGSVFGVNSQGNLYQRTGVTRSKPDGTDWISMVACPNGHKHVSFDLGVLWLVCVDGSIRKCILTD
# B2: AAL (Aleuria aurantia), P18891 (protein)
# chain: PTEFLYTSKIAAISWAATGGRQQRVYFQDLNGKIREAQRGGDNPWTGGSSQNVIGEAKLFSPLAAVTWKSAQGIQIRVYCVNKDNILSEFVYDGSKWITGQLGSVGVKVGSNSKLAALQWGGSESAPPNIRVYYQKSNGSGSSIHEYVWSGKWTAGASFGSTVPGTGIGATAIGPGRLRIYYQATDNKIREHCWDSNSWYVGGFSASASAGVSIAAISWGSTPNIRVYWQKGREELYEAAYGGSWNTPGQIKDASRPTPSLPDTFIAANSSGNIDISVFFQASGVSLQQWQWISGKGWSIGAVVPTGTPAGW
# Columns and labels:
# Assay in all cases: glycan array binding signal (z-score within array); higher = stronger binding
# Conditions in all cases: glycan notation: IUPAC condensed, linker removed
# [1] = target: Fuc(a1-2)Gal(b1-3)GlcNAc(b1-2)Man(a1-3)[Fuc(a1-2)Gal(b1-3)GlcNAc(b1-2)Man(a1-6)]Man(b1-4)GlcNAc(b1-4)[Fuc(a1-6)]GlcNAc
# Procedure, shortened: (§1)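 Glycan array data came from 3228 arrays in the Consortium for Functional Glycomics database, and only arrays with an available protein sequence were kept. Glycan names were put into IUPAC-condensed notation, and columns mapping to the same glycan were averaged. The binding signal is a within-array Z-score, averaged across arrays of one protein sequence run at different concentrations or buffers and across linkers. A negative Z-score can be read as non-binding.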
# [2] = target: Fuc(a1-2)Gal(b1-4)[Fuc(a1-3)]GlcNAc
# Procedure, shortened: as §1
# [3] = target: Fuc(a1-2)Gal(b1-4)[Fuc(a1-3)]GlcNAc(b1-2)Man(a1-3)[Fuc(a1-2)Gal(b1-4)[Fuc(a1-3)]GlcNAc(b1-2)Man(a1-6)]Man(b1-4)GlcNAc(b1-4)[Fuc(a1-6)]GlcNAc
# Procedure, shortened: as §1
# Fuc(a1-2)[Gal(a1-3)]Gal = target: Fuc(a1-2)[Gal(a1-3)]Gal
# Procedure, shortened: as §1
# [4] = target: Fuc(a1-2)[GalNAc(a1-3)]Gal(b1-3)GlcNAc(b1-2)Man(a1-3)[Fuc(a1-2)[GalNAc(a1-3)]Gal(b1-3)GlcNAc(b1-2)Man(a1-6)]Man(b1-4)GlcNAc(b1-4)GlcNAc
# Procedure, shortened: as §1
# [5] = target: Fuc(a1-2)[GalNAc(a1-3)]Gal(b1-3)GlcNAc(b1-2)Man(a1-3)[Fuc(a1-2)[GalNAc(a1-3)]Gal(b1-3)GlcNAc(b1-2)Man(a1-6)]Man(b1-4)GlcNAc(b1-4)[Fuc(a1-6)]GlcNAc
# Procedure, shortened: as §1
# [6] = target: Fuc(a1-2)[GalNAc(a1-3)]Gal(b1-3)GlcNAc(b1-6)GalNAc
# Procedure, shortened: as §1
# [7] = target: Fuc(a1-3)[Gal(b1-4)]GlcNAc6S
# Procedure, shortened: as §1
# [8] = target: Gal(a1-3)Gal(b1-3)GlcNAc(b1-2)Man
# Procedure, shortened: as §1
# [9] = target: Gal(a1-4)Gal(b1-4)GlcNAc(b1-2)Man(a1-3)[Gal(a1-4)Gal(b1-4)GlcNAc(b1-2)Man(a1-6)]Man(b1-4)GlcNAc(b1-4)GlcNAc
# Procedure, shortened: as §1
# Gal(b1-3)Gal = target: Gal(b1-3)Gal
# Procedure, shortened: as §1
# [10] = target: Gal(b1-3)GlcNAc(b1-2)Man(a1-3)[Gal(b1-3)GlcNAc(b1-2)Man(a1-6)]Man(b1-4)GlcNAc(b1-4)[Fuc(a1-6)]GlcNAc
# Procedure, shortened: as §1
# [11] = target: Gal(b1-3)GlcNAc(b1-2)Man(a1-3)[GlcNAc(b1-4)][Gal(b1-3)GlcNAc(b1-2)Man(a1-6)]Man(b1-4)GlcNAc(b1-4)GlcNAc
# Procedure, shortened: as §1
# [12] = target: Gal(b1-4)GalNAc(a1-3)[Fuc(a1-2)]Gal(b1-4)GlcNAc
# Procedure, shortened: as §1
# Gal(b1-4)GlcNAc(b1-2)Man = target: Gal(b1-4)GlcNAc(b1-2)Man
# Procedure, shortened: as §1
# [13] = target: Gal(b1-4)GlcNAc(b1-2)Man(a1-3)[GlcNAc(b1-2)Man(a1-6)]Man(b1-4)GlcNAc(b1-4)GlcNAc
# Procedure, shortened: as §1
# [14] = target: Gal(b1-4)GlcNAc(b1-2)[Gal(b1-4)GlcNAc(b1-4)]Man(a1-3)[Gal(b1-4)GlcNAc(b1-2)Man(a1-6)]Man(b1-4)GlcNAc(b1-4)GlcNAc
# Procedure, shortened: as §1
# [15] = target: Gal(b1-4)GlcNAc(b1-3)Gal(b1-4)GlcNAc(b1-2)Man(a1-3)[Gal(b1-4)GlcNAc(b1-3)Gal(b1-4)GlcNAc(b1-2)Man(a1-6)]Man(b1-4)GlcNAc(b1-4)[Fuc(a1-6)]GlcNAc
# Procedure, shortened: as §1
# [16] = target: Gal(b1-4)GlcNAc(b1-3)Gal(b1-4)GlcNAc(b1-3)Gal(b1-4)GlcNAc(b1-3)Gal(b1-4)GlcNAc(b1-2)Man(a1-3)[Gal(b1-4)GlcNAc(b1-3)Gal(b1-4)GlcNAc(b1-3)Gal(b1-4)GlcNAc(b1-3)Gal(b1-4)GlcNAc(b1-2)Man(a1-6)]Man(b1-4)GlcNAc(b1-4)[Fuc(a1-6)]GlcNAc
# Procedure, shortened: as §1
# [17] = target: Gal(b1-4)GlcNAc(b1-3)Gal(b1-4)GlcNAc(b1-3)Gal(b1-4)GlcNAc(b1-3)Gal(b1-4)GlcNAc(b1-3)Gal(b1-4)GlcNAc(b1-2)Man(a1-3)[Gal(b1-4)GlcNAc(b1-3)Gal(b1-4)GlcNAc(b1-3)Gal(b1-4)GlcNAc(b1-3)Gal(b1-4)GlcNAc(b1-3)Gal(b1-4)GlcNAc(b1-2)Man(a1-6)]Man(b1-4)GlcNAc(b1-4)[Fuc(a1-6)]GlcNAc
# Procedure, shortened: as §1
# [18] = target: Gal(b1-4)GlcNAc(b1-6)GalNAc
# Procedure, shortened: as §1
# Gal3S(b1-3)GalNAc = target: Gal3S(b1-3)GalNAc
# Procedure, shortened: as §1
# Gal3S(b1-3)GlcNAc = target: Gal3S(b1-3)GlcNAc
# Procedure, shortened: as §1
# Gal3S(b1-4)Glc = target: Gal3S(b1-4)Glc
# Procedure, shortened: as §1
# [19] = target: GalNAc(b1-3)Gal(a1-4)Gal(b1-4)GlcNAc
# Procedure, shortened: as §1
# GalNAc3S(b1-4)GlcNAc = target: GalNAc3S(b1-4)GlcNAc
# Procedure, shortened: as §1
# [20] = target: GlcNAc(a1-4)Gal(b1-4)GlcNAc(b1-3)Gal(b1-4)GlcNAc(b1-3)Gal(b1-4)GlcNAc
# Procedure, shortened: as §1
# [21] = target: GlcNAc(b1-2)[GlcNAc(b1-4)]Man(a1-3)[GlcNAc(b1-2)Man(a1-6)]Man(b1-4)GlcNAc(b1-4)GlcNAc
# Procedure, shortened: as §1
# [22] = target: GlcNAc(b1-2)[GlcNAc(b1-6)]Man(a1-6)[GlcNAc(b1-4)][GlcNAc(b1-2)Man(a1-3)]Man(b1-4)GlcNAc(b1-4)GlcNAc
# Procedure, shortened: as §1
# [23] = target: GlcNAc(b1-3)Gal(b1-4)GlcNAc(b1-6)[Gal(b1-3)]GalNAc
# Procedure, shortened: as §1
# GlcNAc(b1-3)Man = target: GlcNAc(b1-3)Man
# Procedure, shortened: as §1
# [24] = target: GlcNAc(b1-4)[GlcNAc(b1-6)]GalNAc
# Procedure, shortened: as §1
# [25] = target: Man(a1-3)[Man(a1-6)]Man(a1-6)[Man(a1-2)Man(a1-3)]Man(b1-4)GlcNAc(b1-4)GlcNAc
# Procedure, shortened: as §1
# [26] = target: Neu5Ac(a2-3)Gal(b1-3)GlcNAc(b1-2)[Neu5Ac(a2-3)Gal(b1-3)GlcNAc(b1-4)]Man(a1-6)[Neu5Ac(a2-3)Gal(b1-3)GlcNAc(b1-2)Man(a1-3)]Man(b1-4)GlcNAc(b1-4)GlcNAc
# Procedure, shortened: as §1
# [27] = target: Neu5Ac(a2-3)Gal(b1-4)GlcNAc(b1-2)Man(a1-3)[GlcNAc(b1-4)][Neu5Ac(a2-3)Gal(b1-4)GlcNAc(b1-2)Man(a1-6)]Man(b1-4)GlcNAc(b1-4)GlcNAc
# Procedure, shortened: as §1
# [28] = target: Neu5Ac(a2-3)Gal(b1-4)GlcNAc(b1-2)[Neu5Ac(a2-3)Gal(b1-4)GlcNAc(b1-4)]Man(a1-3)[GlcNAc(b1-4)][Neu5Ac(a2-3)Gal(b1-4)GlcNAc(b1-4)Man(a1-6)]Man(b1-4)GlcNAc(b1-4)GlcNAc
# Procedure, shortened: as §1
# [29] = target: Neu5Ac(a2-3)Gal(b1-4)GlcNAc(b1-6)GalNAc
# Procedure, shortened: as §1
# [30] = target: Neu5Ac(a2-3)Gal(b1-4)[Fuc(a1-3)]GlcNAc(b1-3)Gal(b1-4)[Fuc(a1-3)]GlcNAc(b1-3)Gal(b1-4)[Fuc(a1-3)]GlcNAc
# Procedure, shortened: as §1
# [31] = target: Neu5Ac(a2-6)Gal(b1-4)GlcNAc(b1-3)[Neu5Ac(a2-6)Gal(b1-4)GlcNAc(b1-6)]GalNAc
# Procedure, shortened: as §1
# [32] = target: Neu5Gc(a2-3)Gal(b1-3)GlcNAc
# Procedure, shortened: as §1
# [33] = target: Neu5Gc(a2-6)Gal(b1-4)GlcNAc
# Procedure, shortened: as §1
# Neu5Gc(a2-6)GalNAc = target: Neu5Gc(a2-6)GalNAc
# Procedure, shortened: as §1
# Neu5Ac(a2-3)GalNAc = target: Neu5Ac(a2-3)GalNAc
# Procedure, shortened: as §1
# [34] = target: Neu5Ac(a2-3)[Neu5Ac(a2-6)]GalNAc
# Procedure, shortened: as §1
# [35] = target: Neu5Ac(a2-6)Gal(b1-4)GlcNAc(b1-2)Man(a1-6)[GlcNAc(b1-2)Man(a1-3)]Man(b1-4)GlcNAc(b1-4)GlcNAc
# Procedure, shortened: as §1
# [36] = target: Neu5Ac(a2-8)Neu5Ac(a2-3)[GalNAc(b1-4)]Gal(b1-4)Glc
# Procedure, shortened: as §1
# [37] = target: Neu5Ac(a2-8)Neu5Ac(a2-8)Neu5Ac
# Procedure, shortened: as §1
binder,measurement,setting,value
B1,glycan array binding signal (z-score),[1],-0.998
same,glycan array binding signal (z-score),[2],0.152
same,glycan array binding signal (z-score),[3],3.47
same,glycan array binding signal (z-score),Fuc(a1-2)[Gal(a1-3)]Gal,2.61
same,glycan array binding signal (z-score),[4],0.309
same,glycan array binding signal (z-score),[5],3.12
same,glycan array binding signal (z-score),[6],2.93
same,glycan array binding signal (z-score),[7],0.043
same,glycan array binding signal (z-score),[8],0.809
same,glycan array binding signal (z-score),[9],-0.901
same,glycan array binding signal (z-score),Gal(b1-3)Gal,-0.479
same,glycan array binding signal (z-score),[10],-1.57
same,glycan array binding signal (z-score),[11],3.37
same,glycan array binding signal (z-score),[12],0.995
same,glycan array binding signal (z-score),Gal(b1-4)GlcNAc(b1-2)Man,0.263
same,glycan array binding signal (z-score),[13],0.271
same,glycan array binding signal (z-score),[14],3.29
same,glycan array binding signal (z-score),[15],-0.29
same,glycan array binding signal (z-score),[16],-0.084
same,glycan array binding signal (z-score),[17],1.98
same,glycan array binding signal (z-score),[18],1.54
same,glycan array binding signal (z-score),Gal3S(b1-3)GalNAc,-0.627
same,glycan array binding signal (z-score),Gal3S(b1-3)GlcNAc,-0.636
same,glycan array binding signal (z-score),Gal3S(b1-4)Glc,1.24
same,glycan array binding signal (z-score),[19],4.96
same,glycan array binding signal (z-score),GalNAc3S(b1-4)GlcNAc,-0.547
same,glycan array binding signal (z-score),[20],-0.344
same,glycan array binding signal (z-score),[21],-0.869
same,glycan array binding signal (z-score),[22],-0.817
same,glycan array binding signal (z-score),[23],1.15
same,glycan array binding signal (z-score),GlcNAc(b1-3)Man,3.22
same,glycan array binding signal (z-score),[24],-0.003
same,glycan array binding signal (z-score),[25],0.309
same,glycan array binding signal (z-score),[26],0.972
same,glycan array binding signal (z-score),[27],3.12
same,glycan array binding signal (z-score),[28],-0.578
same,glycan array binding signal (z-score),[29],-0.95
same,glycan array binding signal (z-score),[30],-1.09
same,glycan array binding signal (z-score),[31],3.16
same,glycan array binding signal (z-score),[32],2.89
same,glycan array binding signal (z-score),[33],-1.34
same,glycan array binding signal (z-score),Neu5Gc(a2-6)GalNAc,0.828
B2,glycan array binding signal (z-score),Neu5Ac(a2-3)GalNAc,-0.531
same,glycan array binding signal (z-score),[34],-0.551
same,glycan array binding signal (z-score),[35],-0.423
same,glycan array binding signal (z-score),[36],-0.499
same,glycan array binding signal (z-score),[37],-0.526
